According to publication PMC7826789 (International Journal of Molecular Sciences, 2021):

How the values were obtained:
Conditions in all cases: Compound Concentration (nM):1000
GRK1 = test system: GRK1
GRK2 = test system: T1, GRK2
T1 construct: gene ADRBK1

GRK3 = test system: T2, GRK3
T2 construct: gene ADRBK2

GRK4 = test system: GRK4
GRK7 = test system: GRK7
GSK3A = test system: GSK3A
GSK3B = test system: GSK3B
HASPIN = test system: T3, HASPIN
T3 construct: gene GSG2

HCK = test system: HCK
HIPK1 = test system: HIPK1
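Also: KINOMEscan scanMAX binding as percent activity remaining versus control; lower means stronger binding.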

SMILES | Percent Control (GRK1) [%] | Percent Control (GRK2) [%] | Percent Control (GRK3) [%] | Percent Control (GRK4) [%] | Percent Control (GRK7) [%] | Percent Control (GSK3A) [%] | Percent Control (GSK3B) [%] | Percent Control (HASPIN) [%] | Percent Control (HCK) [%] | Percent Control (HIPK1) [%]
O=C1Nc2ccc(C(=O)c3ccco3)cc2C1=Cc1cc(Cl)c(O)c(Cl)c1 [GW406108X] | 60 | 100 | 97 | 100 | 65 | 67 | 69 | 2.2 | 98 | 11
COC(=O)Nc1nc2ccc(Oc3ccc(NC(=O)Nc4cc(C(F)(F)F)ccc4F)cc3)cc2s1.Cl [GW693917A] | 81 | 91 | 71 | 100 | 84 | 100 | 99 | 76 | 51 | 87
Cl.O=C(O[C@H]1CN[C@H](C#Cc2cc3ncnc(Nc4ccc5c(cnn5Cc5ccccc5)c4)c3s2)C1)N1CCOCC1 [GSK200398A] | 86 | 100 | 80 | 100 | 84 | 93 | 90 | 93 | 100 | 91
O=C(Nc1n[nH]c2nc(-c3ccc(O)cc3)c(Br)cc12)C1CC1 [SB-725317] | 100 | 100 | 100 | 100 | 100 | 7.5 | 0.5 | 100 | 100 | 22
CC1=C(C(=O)Nc2ccc3[nH]ncc3c2)C(c2ccc(Cl)c(Cl)c2)CC(=O)N1 (centres unmarked) [GSK299115A] | 89 | 16 | 20 | 100 | 99 | 100 | 100 | 84 | 81 | 72
NS(=O)(=O)c1ccc(Nc2ncc(-c3ccccc3)o2)cc1 [GW572399X] | 100 | 100 | 100 | 100 | 100 | 99 | 83 | 100 | 100 | 100
CCc1ccc(Oc2nccc(-c3c(-c4ccc(F)cc4)ncn3C3CCNCC3)n2)cc1 [SB-242719] | 92 | 94 | 90 | 100 | 100 | 97 | 100 | 86 | 99 | 80
CC1=C(C(=O)Nc2ccc3[nH]ncc3c2)C(c2ccc3ccccc3c2)CC(=O)N1 (centres unmarked) [GSK270822A] | 78 | 38 | 17 | 100 | 100 | 100 | 100 | 96 | 68 | 87
COc1ccc(COc2ccc(Cc3cnc(N)nc3N)cc2OC)cc1 [GW632580X] | 93 | 97 | 93 | 100 | 100 | 95 | 95 | 88 | 90 | 100
NS(=O)(=O)c1ccc(N/N=C2\C(=O)Nc3ccc(C(=O)NCc4ccncc4)cc32)cc1 [GW300657X] | 69 | 86 | 76 | 100 | 83 | 27 | 35 | 54 | 100 | 19
Cc1cc(O)cc(C)c1/C=C/c1cncc(C(N)=O)c1 [GW435821X] | 95 | 100 | 100 | 100 | 100 | 96 | 100 | 55 | 38 | 100
CN1CCN(C(=O)c2ccc(NC(=O)Nc3ccc(N(C)c4ccnc(Nc5ccc(CS(C)(=O)=O)cc5)n4)cc3)cc2)CC1.Cl [GW830263A] | 100 | 100 | 97 | 4.5 | 100 | 100 | 95 | 92 | 100 | 72
Cl.O=C(Nc1ccc(Oc2ccc3[nH]c(NC(=O)c4ccco4)nc3c2)cc1)Nc1cc(C(F)(F)F)ccc1F [GW683134A] | 100 | 100 | 100 | 100 | 100 | 100 | 88 | 100 | 41 | 100
COc1cc2ncnc(Nc3ccc4c(cnn4Cc4ccccc4)c3)c2cc1OC.Cl [GW282449A] | 100 | 100 | 100 | 100 | 100 | 100 | 100 | 99 | 21 | 100
C/C(Nc1ccc(S(N)(=O)=O)cc1)=C1/C(=O)Nc2ccccc21 [GW335962X] | 85 | 98 | 100 | 100 | 97 | 90 | 97 | 33 | 79 | 79
CCS(=O)(=O)c1ccc(OC)c(Nc2ncc(-c3cccc(OC)c3)o2)c1 [GW580509X] | 100 | 100 | 100 | 100 | 100 | 91 | 85 | 83 | 49 | 42
COc1cc(/C=N/Nc2ncnc3[nH]ncc23)ccc1O [GW578748X] | 83 | 100 | 78 | 100 | 100 | 34 | 78 | 0.2 | 64 | 24
C[C@@H](Oc1cc(-n2cnc3ccc(OC4CCN(C)CC4)cc32)sc1C(N)=O)c1ccccc1Cl [GSK579289A] | 75 | 86 | 78 | 37 | 85 | 98 | 100 | 55 | 91 | 61
COc1cccc(-n2ncc3c(N/N=C/c4ccncc4)ncnc32)c1 [GW784752X] | 99 | 84 | 100 | 88 | 87 | 16 | 2.5 | 75 | 100 | 28
NS(=O)(=O)c1ccc(N/N=C2\C(=O)Nc3ccc(C(=O)NCCc4c[nH]cn4)cc32)cc1 [GW300660X] | 80 | 100 | 99 | 100 | 100 | 50 | 19 | 3.6 | 100 | 25
